The whole screen tested about 360,000 compounds, of which about 1,400 (0.39%) were called active. This excerpt belongs to a sample that is enriched for actives. Unmarked numbers belong to inactive results.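 How the source made its calls: active means activation above its plate's cutoff, the mean activation of sample wells plus 3 SD; inactive means the rest.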

Muscarinic acetylcholine receptor M4 (Homo sapiens), sequence (P08173 whole entry, looked up): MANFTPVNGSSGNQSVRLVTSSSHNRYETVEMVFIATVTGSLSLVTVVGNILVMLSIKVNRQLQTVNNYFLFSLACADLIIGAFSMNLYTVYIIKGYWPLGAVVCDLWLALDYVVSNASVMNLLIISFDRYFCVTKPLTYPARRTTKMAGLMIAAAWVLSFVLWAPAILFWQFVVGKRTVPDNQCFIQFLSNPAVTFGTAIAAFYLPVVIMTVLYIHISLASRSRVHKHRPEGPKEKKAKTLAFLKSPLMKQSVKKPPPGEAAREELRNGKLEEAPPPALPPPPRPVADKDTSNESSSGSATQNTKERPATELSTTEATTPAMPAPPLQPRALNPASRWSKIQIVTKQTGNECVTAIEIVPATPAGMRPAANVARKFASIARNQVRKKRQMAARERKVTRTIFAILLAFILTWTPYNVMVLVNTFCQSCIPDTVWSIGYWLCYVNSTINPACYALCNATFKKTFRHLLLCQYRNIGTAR

This experiment concerns the target Muscarinic acetylcholine receptor M4 (Homo sapiens) (UniProt P08173). Put plainly: CHRM4 PAMs potentiating acetylcholine calcium signal – CHO-K1 cells, Fluo-8 calcium fluorescence, primary screen (AID 624126). Conditions: CHO-K1 hM4/Gqi5, Fluo-8 calcium fluorescence, ACh EC20; at 3 µM; active compounds read high; 0% = ACh EC20, 100% = maximal ACh.
As for `COc1ccc(N2CCN(C(c3cc4ccc(C)cc4[nH]c3=O)c3nnnn3C3CCCC3)CC2)cc1` (centres undefined), the activation is -3.66%.
The same measure for `N#CCSc1ccccc1NC(=O)CN1C(=O)NC(CCc2ccccc2)C1=O` (centres undefined): 1.07%.
The same measure for `CCCc1cc(=O)[nH]c(SCC(=O)c2c(N)n(CC(C)C)c(=O)n(C)c2=O)n1`: 25.4% (active); for `CN1CCN(C(=O)N2c3ccccc3CCc3ccccc32)CC1`: -20.3%; for `O=C(Nc1ccc(N2C(=O)c3cccc4cccc(c34)C2=O)cc1)c1ccc(N2CCCCC2)c([N+](=O)[O-])c1`: 4.02%.
As for `Cc1cc(C)c(S(=O)(=O)Nc2c(C)n(C)n(-c3ccccc3)c2=O)cc1[N+](=O)[O-]`, the figure is -0.44%; as for `CC(C)N=C1CCCC1C(=S)SSC(=S)C1CCCC1=NC(C)C` (centres undefined), 7.38%; as for `O=C(Nc1nnc(C2CC2)s1)c1ccccn1`, 28.3% (active).
For the compound `O=C(Nc1ccccc1Cl)c1ccccc1S(=O)(=O)c1ccccc1[N+](=O)[O-]`, the activation is 24.3% (active).
As for `Cc1ccc(S(=O)(=O)N2CCCCC2)cc1C(=O)N1CCN(CCO)CC1`, the figure is 7.4%.
The same measure for `CC(C)c1nc(CNC(=O)CC2C(=O)NCCN2Cc2cccc(F)c2F)cs1` (centres undefined): -2.59%.
Regarding `Cc1cccc(-c2c(NC(=O)c3ccco3)oc3ccc(Cl)cc3c2=O)c1`, the activation was 7.81%.
The same measure for `c1ccc2c(c1)OCC(c1nn3cnnc3s1)O2` (centres undefined): 13.1%; for `CCCC(C)c1nnc(NC(=O)C2CC(=O)N(c3ccc(OCC)cc3)C2)s1` (centres undefined): 0.96%.
As for `CCOc1ccc(S(=O)(=O)Nc2cccc(C(=O)NCC3(N4CCCCC4)CCCCC3)c2)cc1`, the figure is -3.09%; as for `O=S(=O)(Nc1ncccn1)c1ccc(NS(=O)(=O)c2cccc(Cl)c2Cl)cc1`, 3.83%; as for `COc1ccc(-n2c(SCC(=O)NCc3ccco3)nnc2-c2c[nH]c3ccccc23)cc1`, -1.54%.
With `CC(=O)c1c(C)[nH]c(C(=O)N2CCN(S(=O)(=O)c3ccc(F)c(F)c3)CC2)c1C`, the activation is 1.38%.
The same measure for `OC[C@@H]1CN(Cc2ccc(Cl)cc2)C[C@H](n2cnc3c(NCc4ccncc4)ncnc32)O1`: -0.98%; for `COc1ccc(C(=O)C2CCCN(C(=O)c3ccc(OC)o3)C2)c(C)c1` (centres undefined): -1.21%.
As for `Cc1ccc(Cn2c(=N)c(S(=O)(=O)c3ccc(C)cc3)cc3c(=O)n4ccccc4nc32)cc1`, the figure is 3.3%; as for `COc1ccc(C(=O)Nc2ccc(S(=O)(=O)Nc3onc(C)c3C)cc2)cc1OC`, 31.2% (active).
Consider `COc1ccc(CN2C(=O)C(CC(=O)NC3CCCCC3)CC(C(=O)N3CCOCC3)=C2C)cc1` (centres undefined), for which the activation was 0.19%.
The same measure for `CN(CCc1ccccc1)C(=O)c1cccc(NC(=O)Cc2cccc(NC(=O)C3CCCN(C(=O)C4CCC4)C3)c2)c1` (centres undefined): -5.03%.

Values taken from PubChem BioAssay AID624126 (The Scripps Research Institute Molecular Screening Center, 2012).
